Mtb FBA inh – Mtb FBA enzyme inhibitors, primary screen, biochemical, fluorescence, strain H37Rv. 2.3% of 360,000 active. purified M. tuberculosis FBA, fluorescence read-out. AID 588726, 2011. Fructose-bisphosphate aldolase (Mycobacterium tuberculosis (strain ATCC 25618 / H37Rv)), …. inhibition, % at 1 µM; in the data active = inhibition above about 27%;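 note: 0% = vehicle and 100% = reference inhibitor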
Target sequence (P9WQA3 whole entry, looked up): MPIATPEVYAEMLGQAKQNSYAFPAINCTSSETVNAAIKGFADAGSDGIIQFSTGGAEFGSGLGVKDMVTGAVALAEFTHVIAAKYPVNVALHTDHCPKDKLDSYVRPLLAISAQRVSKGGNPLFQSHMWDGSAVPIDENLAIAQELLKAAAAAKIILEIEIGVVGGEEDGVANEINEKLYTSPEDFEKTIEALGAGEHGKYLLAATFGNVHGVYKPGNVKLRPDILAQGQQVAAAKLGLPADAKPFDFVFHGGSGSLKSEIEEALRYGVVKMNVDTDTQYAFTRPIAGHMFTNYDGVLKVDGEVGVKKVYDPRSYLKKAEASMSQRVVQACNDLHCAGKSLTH
CCHF vOTU inh – CCHFV vOTU protease inhibitors, primary screen, biochemical, Pep-AMC substrate, fluorescence; Crimean-Congo hemorrhagic fever virus L polyprotein viral ovarian tumor (vOTU) protease …; 0.55% of 370,000 active; AID 651958, 2012; inhibition, % at 11.5 µM; note: 0% = vehicle wells with enzyme and 100% = no enzyme wells
GDH-TPI counter – GDH-TPI coupling enzyme inhibitors, primary screen, artefact control for M. tuberculosis FBA inhibitor project, biochemical, absorbance, full deck. GDH-TPI coupled enzyme counterscreen, NADH absorbance. inhibition, % at 4.8 µM. 1.2% of 360,000 active;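 note: 0% = DMSO wells and 100% = wells lacking the enzyme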
Vc quorum ag-1 – inducers of Vibrio cholerae quorum light production without autoinducers, primary screen, BH1578 luxS cqsA deficient, single point | AID 588436, 2011 | V. cholerae BH1578 lux reporter, luminescence, 6 h | 0.16% of 350,000 active | activation, % at 18.7 µM; in the data active = activation mostly above about 9.7%, no sharp cut-off
Vc quorum ag-2 – V. cholerae lux activation without autoinducers – BH1578 luxS cqsA deficient, cherry-pick, plate reader, dose response | shares compounds with Vc quorum ag-1 | activation, % at 50 µM | 620 tested, under 10 active | AID 602243, 2012 | V. cholerae BH1578 lux reporter, luminescence, 6 h; call rule not given here
* marks the source's active call; other numbers are inactive results; i = inactive; x = no result given; + = active, no number. Only some compounds are listed: those with a hit (about 3.9% of all), similar ones and a draw of the others. Cut-off read from the data, not from the text of the source, unless noted: active = inhibition above about 30%; inactive = the rest.

SMILES | Mtb FBA inh | CCHF vOTU inh | GDH-TPI counter | Vc quorum ag-1 | Vc quorum ag-2
Cc1cccc(C)c1NC(=O)c1ccc(OCc2c(C)noc2C)cc1 | -1 | -1 | 12 | 1 | x
CN(C)c1ccc(/C=C/c2ccc3ccccc3[n+]2C)cc1 | -20 | 4 | -1 | i | x
COc1cccc(Nc2nc(NCCO)c3ccccc3n2)c1 | 2 | 8 | -8 | 40* | 1
COc1ccc(NC(=O)CN(C)S(=O)(=O)c2cnc[nH]2)cc1OC | 0 | -10 | -6 | 0 | x
COc1ccc(S(=O)(=O)N2CCCCC2)cc1NC(=O)c1ccc(OC)c(OC)c1 | -3 | 3 | 5 | 14 | 0
O=C(NNC(=O)c1cccc(S(=O)(=O)N2CCCCC2)c1)c1ccccc1 | 0 | -8 | 4 | 1 | x
CC(=O)Oc1ccc(-c2ccc(C(=O)O)cc2)cc1 | 5 | -4 | -9 | 25* | 0
CCCc1cc(=O)oc2cc(OCC(=O)N3CCN(C(=O)C4COc5ccccc5O4)CC3)ccc12 (stereo not drawn) | 24 | 5 | 2 | 0 | x
CCOC(=O)C(=O)Nc1nnc(Cc2ccc(OC)c(OC)c2)s1 | -1 | -6 | -1 | i | x
Cc1ccc(S(=O)(=O)N2CCN(C(=O)COC(=O)/C=C/c3ccc(F)cc3)CC2)c(C)c1 | -5 | -7 | 2 | 2 | 0
CCCN1CCN(C(=O)CCCNC(=O)Cn2cnc3sc(C)c(C)c3c2=O)CC1 | -4 | -2 | -11 | 14 | 5
c1ccc(N2CCN(Cc3nnnn3C3CCCCC3)CC2)cc1 | -1 | -1 | -2 | 3 | x
CN1CCN(Cc2cn3cccnc3n2)CC1 | 4 | 3 | 3 | 0 | x
CSc1ccc(CN2CCN(C(=O)Cc3ccccc3)CC2)cc1 | 2 | 4 | 31* | -1 | x
Cc1ccc(/C=C/C(=O)OCC(=O)NCCc2ccc(S(N)(=O)=O)cc2)o1 | 1 | 5 | 30 | 26* | 7
COc1cccc(-c2cccc3c4c([nH]c23)[C@@H]2C[C@H]3[C@@H](C(=O)N2CC4)[C@H](C)ON3C)c1 | x | -2 | x | x | x
N#Cc1nc(-c2ccc(OCc3ccc(Cl)cc3)cc2)oc1N1CCOCC1 | -1 | -8 | 3 | 1 | x
COc1ccccc1CC(=O)Nc1c[nH]c(=O)[nH]c1=O | 5 | -8 | 6 | 0 | x
COc1ccc(OC)c(NC(=O)NCc2cccnc2)c1 | 4 | -10 | 6 | i | x
O=C(NCC(c1ccc(F)cc1)N1CCOCC1)c1ccc(OCc2ccccc2)cc1 (stereo not drawn) | 2 | -12 | 5 | i | x
CCCn1nnnc1SCC(=O)c1ccc2c(c1)OCCO2 | -13 | 0 | -13 | 65* | i
C/C=C(/C)C(=O)OC1c2c(ccc3ccc(=O)oc23)OC(C)(C)C1OC(C)=O (stereo not drawn) | 15 | 16 | 14 | -2 | x
O=C(NCc1ccccn1)C(C(=O)c1ccc(F)cc1)n1ccccc1=O (stereo not drawn) | -2 | 13 | 11 | 12 | 0
CCN(CC)CCNC(=O)c1cn(CCOC)c(=O)c2c1c1ccccc1n2C | 25 | -33 | 17 | i | x
CC(C)N1CCc2c(sc(NC(=O)c3ccc4ccccc4c3)c2C(N)=O)C1 | 1 | -8 | 10 | 138* | 1
SMILES | Mtb FBA inh | CCHF vOTU inh | GDH-TPI counter | Vc quorum ag-1 | Vc quorum ag-2
O=C(c1ccc2c(c1)OCO2)N(Cc1ccco1)C1(C(=O)NC2CCCCC2)CCCCC1 | -2 | -3 | 10 | 17* | 0
COC(=O)C(C)N(c1ccc(C)cc1)S(=O)(=O)c1c(C)[nH]c(=O)[nH]c1=O (stereo not drawn) | -1 | -19 | 6 | 111* | 0
Nc1nnc(-c2ccc(Cl)cc2Cl)s1 | 7 | 3 | 12 | 470* | 69
COc1ccc(S(=O)(=O)Nc2cccc(S(=O)(=O)N3CCCC3)c2)cc1OC | 3 | 0 | 4 | 14 | -100
Cc1ccc(C(=O)N2N=C(c3ccccc3O)CC2c2ccccc2)cc1 (stereo not drawn) | 3 | -11 | 4 | 11 | x
CSc1ncccc1C(=O)N1CCN(S(=O)(=O)c2cc(C)ccc2C)CC1 | 1 | 5 | -7 | 0 | x
Cc1ccc(C2(C)NC(=O)N(CC(=O)NCCC3=CCCCC3)C2=O)cc1 (stereo not drawn) | 6 | 15 | 8 | 228* | 0
O=C(NCC1CCCO1)C1CCN(C(=O)c2ccc(Cl)cc2)CC1 (stereo not drawn) | -1 | -3 | 6 | 17* | 0
NC1CCN(c2nc3c(cc2F)c(=O)c(C(=O)O)cn3-c2ccc(F)cc2F)C1 (stereo not drawn) | 7 | 6 | 24 | 0 | x
O=[N+]([O-])c1ccc(N=Nc2ccc(O)cc2O)cc1 | 0 | -3 | -1 | 0 | x
COc1ccc(NC(=O)CSc2ccc3c(c2)OCCO3)cc1OC | 2 | -4 | -6 | 25* | 0
Cc1ccc(C(=O)OCC(=O)Nc2ccccc2)cc1NC(=O)c1ccco1 | 3 | -3 | 3 | 7 | 0
CC(=O)c1cc2c(cc1NS(=O)(=O)c1ccccc1)OCO2 | 2 | 7 | 1 | 14 | 0
CC1CCN(C(=O)CC(NC(=O)c2ccccc2Cl)c2ccccc2)CC1 (stereo not drawn) | 3 | -2 | -6 | 0 | x
COc1ccc(-n2cc(CN3CCCC3)c(-c3cccc(F)c3)n2)cc1 | 22 | 10 | 1 | -2 | x
CCOc1ccc(S(=O)(=O)Nc2ccc(C(=O)NCC(c3ccco3)N3CCCCC3)cc2)cc1 (stereo not drawn) | 1 | 13 | 1 | 14 | 0
CN(c1ccccc1)S(=O)(=O)c1nnc(NC(=O)C2CCCCC2)s1 | 2 | -1 | 3 | 19* | 0
CC(C)NC(=O)c1cnc(Sc2ncc(C(F)(F)F)cc2Cl)n1C | 1 | -7 | 4 | 12 | 0
O=C(COC(=O)/C=C/c1ccc(OC(F)F)cc1)NC1CCCCCC1 | 4 | -8 | 14 | 9.5* | 0
CN(c1ccccc1C(=O)O)S(=O)(=O)c1ccc2c3c(cccc13)C(=O)N2 | 4 | 15 | 1 | -1 | x
CCCC(=O)Nc1ccc2oc(-c3ccc(OC)c(Br)c3)nc2c1 | 125* | -18 | 16 | i | x
CCOc1ccc(-c2noc(-c3csc([C@@H]4O[C@H](CO)[C@H](O)[C@H](O)[C@H]4O)n3)n2)cc1 | 1 | 1 | 9 | 0 | x
COc1ccc(NS(=O)(=O)c2cc(N=Nc3c(O)[nH]c(=O)[nH]c3=O)ccc2OC)cc1Br | -9 | 15 | 30 | -3 | x
Cc1ccc2nc(NCC(N)=O)nc(-c3ccccc3)c2c1 | x | -103 | x | x | x
COc1ccc(C)c2sc(N3CCCC3)nc12 | -1 | -4 | -5 | 28* | 1
Cc1ccc(C(=O)Nc2ccc([N+](=O)[O-])cn2)o1 | -5 | -6 | 40* | 0 | x
O=C(c1cc(-c2ccc3c(c2)OCO3)on1)N1CCN(c2ccc(F)cc2)CC1 | 2 | -9 | 3 | 12 | 0
COc1ccc(OC)c(CCNC(=O)CCc2nnc3ccc(N4CCCC4)nn23)c1 | 6 | 1 | 10 | 0 | x

Screening results deposited in PubChem BioAssay by several laboratories.
